{
  "source": "PubChem BioAssay (NCI)",
  "note": "Compounds without any hit were thinned out: in the full panel of roughly 83,000, 20% have a hit.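 For each line, cells grew in 96-well plates with the test compound present at a single concentration for 48 hours.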 Values without a mark were called inactive. Active and inactive are the calls of the source. The calls were made as follows: active = growth percent below 10; inactive = the rest.",
  "data": [
    {"tested_on": "HL-60(TB) leukemia", "experiment": "NCI-60 one-dose screen, 48 h (100 = growth as untreated, 0 = no growth, -100 = all killed)", "conditions": "10 µM unless noted", "values": [
      {"smiles": "Nc1nc(Nc2ccccc2SSc2ccccc2Nc2nc(N)nc(-c3ccc4ccccc4c3)n2)nc(-c2ccc3ccccc3c2)n1", "growth": "112%"},
      {"smiles": "Cn1cc(-c2nc(N)nnc2-c2c[nH]c3ccc(Br)cc23)c2cc(F)ccc21", "growth": "75.3%"},
      {"smiles": "CC(=O)Oc1ccccc1C(=O)Nc1ccc(C(=O)/C=C/c2ccncc2)cc1", "growth": "7.33% (active)"},
      {"smiles": "COc1ccc(-c2nc3ccc(-c4nnc(SCC(=O)Nc5ccc(C(C)=O)cc5)o4)cc3[nH]2)cc1", "growth": "83.4%"},
      {"smiles": "Fc1ccc2nc(-c3cnn4cccnc34)sc2c1", "growth": "96.7%"},
      {"smiles": "C(=C(\\C1=NCCN1)n1cnc2ccccc21)/c1ccc2ccccc2c1", "growth": "50.5%"},
      {"smiles": "COC(=O)CCSC1=C(C)C(=O)c2ccccc2C1=O", "growth": "34.9%"},
      {"smiles": "COc1ccc(-c2ccnc3c(C#N)c(Nc4ccccc4)nn23)cc1OC", "growth": "71.1%"},
      {"smiles": "CC1=NC2=NC(=O)/C(=C3/N=C(C)C=C(c4ccccc4)N3N)NN2C(c2ccccc2)=C1", "growth": "113%"},
      {"smiles": "COc1ccc(C2C(C#N)=C(N)Oc3c2sc2ccc(C)cc32)cc1", "note": "(stereo not given)", "growth": "12.5%"},
      {"smiles": "COc1cc2c3c(cc4c5c(ccc4c3c1OC)OCO5)N(CCN(C)C)C2=O", "growth": "-17.1% (active)"},
      {"smiles": "COC(=O)C1CCCN(S(=O)(=O)/N=C2\\NC(=O)NC2=C(Cl)Cl)C1", "note": "(stereo not given)", "growth": "73.6%"},
      {"smiles": "Cc1ccc(NC(=O)N[C@@H](Cc2cc(F)cc(F)c2)C(=O)NC2C(=O)N3C[C@H](O)C[C@H]3C(=O)N3CCCC[C@H]3C(=O)N[C@@H](CO)C(=O)N3C[C@H](C)C[C@H]3C(=O)O[C@H]2C)c(F)c1", "note": "(stereo not given in full)", "growth": "16.2%"},
      {"smiles": "N#Cc1c(-c2ccccc2)cc(-c2c[nH]c3ccccc23)nc1-c1c[nH]c2ccccc12", "growth": "104%"},
      {"smiles": "O=C(c1ccc(O)cc1)[C@@H]1CN[C@@]2(C(=O)Nc3ccccc32)[C@H]1c1ccc(F)cc1", "growth": "95.4%"},
      {"smiles": "O=C1CCC(N2C(=O)c3ccc(NS(=O)(=O)c4ccccc4OC(F)(F)F)cc3C2=O)C(=O)N1", "note": "(stereo not given)", "growth": "-20.1% (active)"},
      {"smiles": "O=C(Nc1cccc(-c2nc(-c3ccc(NC(=O)c4cccs4)cc3Cl)no2)c1)Nc1ccc(NC(=O)C2CC2)c(C(F)(F)F)c1", "growth": "6.9% (active)"},
      {"smiles": "O=C1[C@@H]2Cc3c([nH]c4ccccc34)[C@H](c3c(Cl)cccc3Cl)N2C(=O)CN1C1CCN(CC2CCCCC2)CC1", "growth": "-25.1% (active)"},
      {"smiles": "CN(C)CCCNc1c2ccc(Cl)cc2nc2c1oc1ccccc12", "growth": "-1.28% (active)"},
      {"smiles": "C#Cc1ccc(NC(=O)c2ccc(/C=C/C(=O)c3nccn3C)cc2)c(F)c1", "growth": "7.29% (active)"},
      {"smiles": "O=C(Nc1cc(Cl)cc(Cl)c1)Nc1ccc2oc(=O)ccc2c1", "growth": "0.984% (active)"},
      {"smiles": "O=C(CSc1nc2ccccc2c(=O)n1-c1ccc(Cl)cc1)N/N=C/c1ccc(Oc2ccc(Cl)cc2)cc1", "growth": "111%"},
      {"smiles": "C#C[C@]1(O)CC[C@H]2[C@@H]3CC=C4c5sc(Nc6cccc(F)c6)nc5CC[C@]4(C)[C@H]3CC[C@@]21C", "growth": "-13.1% (active)"},
      {"smiles": "O=C(Cn1c(-c2ccccc2)nc2cc(Cl)c(Cl)cc21)N=Nc1c(O)[nH]c2ccc(Cl)cc12", "growth": "92.1%"},
      {"smiles": "CCN1C(=S)N(CC)C2C1NN=C1SC(c3ccccc3)=CC(=O)N12", "note": "(stereo not given)", "growth": "86.9%"},
      {"smiles": "Clc1ccc(-c2cn3cc(Cc4ccc(Cl)c(Cl)c4)sc3n2)cc1", "growth": "80.3%"},
      {"smiles": "CC[C@H](C)[C@H]1NC(=O)[C@@H]([C@H](O)C(C)C)NC(=O)[C@@H](C)N(C)C(=O)[C@H](C)N(C)C(=O)[C@H](CC(C)C)NC(=O)[C@H](CC(C)C)N(C)C(=O)[C@H](C)N(C)C1=O", "growth": "-19.4% (active)"},
      {"smiles": "Cc1ccc(NC(=O)c2ccc(CN3CCN(C)CC3)cc2)cc1Oc1ccc(-c2[nH]nc3ncnc(N)c23)cc1", "growth": "126%"},
      {"smiles": "COc1ccc(-c2cc(-c3ccc(N4CCOCC4)cc3)n3c(n2)nc2ccccc23)cc1OC", "growth": "71%"},
      {"smiles": "N#Cc1c(NC(=O)c2ccccc2C(F)(F)F)sc2c1CCC(=O)C2", "growth": "3.87% (active)"},
      {"smiles": "CC(C)[C@H]1c2[nH]c3ccccc3c2C[C@H]2C(=O)N(CCCCCCC(=O)NO)CC(=O)N12", "growth": "96.1%"},
      {"smiles": "C/C(=N\\NC(N)=S)c1nnn(-c2ccc([N+](=O)[O-])cc2)c1C", "growth": "105%"},
      {"smiles": "N=c1c2cc(-c3ccccc3)oc2ncn1/N=C/c1ccc(Br)cc1", "growth": "109%"},
      {"smiles": "O=C(Nc1ccc(Cl)c(C(F)(F)F)c1)Nc1ccc2oc(=O)ccc2c1", "growth": "26%"},
      {"smiles": "Cc1ccc2c(n1)C(=O)C(Cl)=C(Nc1ccc(C)c(C)c1)C2=O", "growth": "58.4%"},
      {"smiles": "CCOC(=O)c1cccc(NC2=C(Cl)C(=O)C(C)=C(C)C2=O)c1", "growth": "31.2%"},
      {"smiles": "COc1cc2nc(-c3ccc(Cl)cc3)cc(OCCCNCC3CCCO3)c2cc1OC", "note": "(stereo not given)", "growth": "32.1%"},
      {"smiles": "CC(C)(O)c1cncc(-c2ccc3ncnc(NCc4ccccc4)c3c2)c1", "growth": "105%"},
      {"smiles": "O=C(Cn1cc(CN2C(=O)c3ccc([N+](=O)[O-])cc3C2=O)nn1)Nc1ccc(F)cc1Cl", "growth": "99.2%"},
      {"smiles": "CCCC(=O)NC(c1ccc2c(c1)OC(F)(F)O2)c1cc(C)c2cccnc2c1O", "note": "(stereo not given)", "growth": "-4.8% (active)"}
    ]}
  ]
}
